Rows were chosen to be rich in hits. Some 4.8% of all compounds tested hit in one or more screens of this group.
hcDAF12 agonist = H. contortus DAF-12 nuclear receptor activators, primary screen, cell-based, luminescence, HEK293, lit1-tk-luc reporter | activation, % at 6.8 µM | HEK293 hcDAF-12 lit1-tk-luc reporter; 0% DMSO, 100% Δ7-dafachronic acid | 370,000 compounds, 1.4% hits | AID 652067, 2013;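 active means activation above the mean of all tested compounds plus 3 SD, cut at about 5.5% in these data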;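 further: 100% = response to 3 µM Δ7-dafachronic acid high control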
ssDAF12 agonist = S. stercoralis DAF-12 nuclear receptor activators, primary screen, cell-based, luminescence, HEK293, GRIP1 co-expression, lit1-tk-luc | AID 652126, 2013 | activation, % at 6.8 µM | HEK293 ssDAF-12/GRIP1 lit1-tk-luc reporter; % of 3 µM dafachronic acid response | Nuclear hormone receptor DAF-12 (Strongyloides stercoralis) | 370,000 compounds, 1% hits;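 active means activation above the mean over all tested compounds plus 3 SD, cut at about 0.9% in these data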;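 further: 0% = DMSO-only wells and 100% = 3 µM delta7-dafachronic acid wells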
hgDAF12 agonist = H. glycines DAF-12 receptor agonists, primary screen, cell-based, luminescence, HEK293, GAL4 fusion, UAS-luciferase | HEK293 GAL4-hgDAF12 UAS-luciferase reporter, agonist luminescence; normalized to butyrate control | AID 687014, 2013 | activation, % at 6.8 µM | 370,000 compounds, 1.8% hits;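 active means activation above a cutoff set at the mean of all screened compounds plus 3 SD, cut at about 10% in these data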;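 further: 0% = DMSO wells and 100% = sodium butyrate wells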
DAX1 inh-1 = DAX1 (NR0B1) inhibitors, primary screen, cell-based, HEK293, Gal4-DAX1, luciferase luminescence; Nuclear receptor subfamily 0 group B member 1 (Homo sapiens), P51843; HEK293 Gal4-DAX1 luciferase reporter; inhibition, % at 6.75 µM; 340,000 compounds, 0.99% hits; AID 504766, 2011;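 active means inhibition above the mean over all tested compounds plus 3 SD, cut at about 4.2% in these data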;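 further: 0% = DAX1-transfected cells with DMSO and 100% = empty-vector control cells with DMSO; inhibition shows as a rise in luminescence from relieved DAX1 repression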
Target sequence (P51843 207-470 limits assumed): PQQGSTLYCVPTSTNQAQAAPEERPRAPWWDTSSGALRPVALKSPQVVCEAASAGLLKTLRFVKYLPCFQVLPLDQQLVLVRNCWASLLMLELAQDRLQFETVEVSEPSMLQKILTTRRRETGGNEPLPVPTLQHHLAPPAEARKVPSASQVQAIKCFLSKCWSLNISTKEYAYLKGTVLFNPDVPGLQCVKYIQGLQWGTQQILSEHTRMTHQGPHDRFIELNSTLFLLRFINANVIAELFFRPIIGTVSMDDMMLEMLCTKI
SMARCA2 act = SMARCA2 (BRM) function activators, primary screen, cell-based, luminescence, high throughput. MG213 cells, MMTV-luciferase reporter, dexamethasone, overnight. activation, % at 9.1 µM. 370,000 compounds, 1% hits. AID 652017, 2013; in the data active means activation above about 7.8%;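 further: 0% = vehicle wells and 100% = reference activator wells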
DAX1 inh-2 = DAX1 (NR0B1) inhibitors on StAR promoter, primary screen, cell-based, luminescence, SF-1 (NR5A1), full-length DAX-1; inhibition, % at 6.8 µM; 370,000 compounds, 1.1% hits; HEK293T StAR-luciferase reporter, SF-1/DAX-1 repression relief;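 active means inhibition above the mean over all tested compounds plus 3 SD, cut at about 3.6% in these data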;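 further: 0% = DAX-1 cells with DMSO and 100% = cells lacking DAX-1 with DMSO; higher inhibition means more luminescence from relief of DAX-1 repression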
An asterisk follows results filed as active; / = no result shown.

SMILES	hcDAF12 agonist	ssDAF12 agonist	hgDAF12 agonist	DAX1 inh-1	SMARCA2 act	DAX1 inh-2
CCc1ccc(NC(=O)CCNC(=O)Cn2ccc3ccccc3c2=O)cc1	-2	0	-1	0	1	0
COc1ccc(Br)cc1CN1CCN(c2ncccn2)CC1	-2	-1	-1	-3	2	0
S=C(NCc1ccc(Cl)c(Cl)c1)Nc1ccc2c(c1)OCO2	-1	-1	1	1	-1	0
Cc1cc(OCCn2ccnc2)cc(C(C)C)c1	-2	-1	-3	-1	-3	0
CCOc1ccccc1/C=N/Nc1ccccc1[N+](=O)[O-]	-1	-1	1	-1	1	0
Clc1ccc(OCc2nnc(-c3ccccc3Br)o2)cc1	0	2.1*	0	0	-1	0
Cn1c(C(=O)NC2CCCCC2)cc2sccc21	6.0*	0	8	1	2	2
CCC(C)N(C(=O)CSc1nnc(-c2ccco2)n1C)C1CCS(=O)(=O)C1 (stereo not given)	-1	-1	2	4.6*	-2	-1
Cc1nn(-c2ccccc2Cl)c(Cl)c1/C=N/Nc1cccc(C(=O)O)c1	4	0	10	-4	3	4.0*
COCCOC(=O)C1=C(C)NC(C)=C(C(=O)OCCOC)C1/C=C/c1ccccc1OC	-1	-2	-5	1	-1	0
C/C(=N\NC(=O)c1ccc(CN2CCOCC2)cc1)c1ccc(NC(=O)c2ccccc2)cc1	5	-1	11*	0	2	3
COc1cc(CNc2ccc3[nH]c(=O)[nH]c3c2)ccc1OCc1ccc(C)cc1	4	1	12*	-2	0	2
COCCN1Cc2cccc(C(=O)Nc3ccc(S(=O)(=O)N4CCCCCC4)cc3)c2C1=O	-2	1.5*	0	0	-2	0
COCCCNC(=O)CC1C[C@H](C(=O)N2CCOCC2)[C@@]2(C)c3[nH]c4ccc(OC)cc4c3CCN2C1=O (stereo not given in full)	2	-1	3	-1	-3	4.1*
C[C@H]1[C@H](C)CC[C@]2(C(=O)O)CC[C@]3(C)C(=CC[C@@H]4[C@@]5(C)CC[C@H](O)C(C)(C)[C@@H]5CC[C@]43C)[C@H]12	2	-1	0	0	-2	0
O=C(COC(=O)c1ccc[n+]([O-])c1)Nc1ccc([N+](=O)[O-])cc1Cl	1	-1	-1	1	-4	-4
CCCCN1CCC(COC(=O)c2cc(Cl)c(N)c3c2OCCO3)CC1	-2	-1	4	2	5	4.5*
Fc1ccc(-n2nnc(-c3cccnc3)n2)cc1	1	-1	11*	2	7	1
COCc1cc(=O)n2[nH]c(C)c(-c3ccc(Cl)cc3)c2n1	0	-1	13*	0	-5	-2
CCN(CC(=O)Nc1ccc(OC)cc1)C(=O)COc1cccc2c1OC(C)(C)C2	0	-1	-1	0	-2	-1
O=C1CCc2cc(S(=O)(=O)N3CCC(C(=O)NC4CCCc5ccccc54)CC3)ccc2N1 (stereo not given)	-1	-1	3	2	-1	1
O=C(Nc1nc2cc3c(cc2s1)OCO3)C1CC1	-1	-2	3	0	2	0
Cc1ccc(NC(=O)/C=C/c2ccco2)nc1	6.5*	1.6*	8	1	4	6.5*
Cc1cc(/C=C(\C#N)C(=O)OCC(=O)Nc2ccc(OC(F)F)cc2)c(C)n1CC(C)C	0	-1	8	4	0	4.0*
COC(=O)c1c(N=CN(C)C)c(C#N)c2n1CCCC2	-1	-1	-2	6.0*	2	-1
SMILES	hcDAF12 agonist	ssDAF12 agonist	hgDAF12 agonist	DAX1 inh-1	SMARCA2 act	DAX1 inh-2
O=c1[nH]c(/C=C/c2ccc(Br)cc2)nc2ccccc12	1	-1	6	3	3	1
C/C(=N/NC(=O)c1ccc(C(C)(C)C)cc1)c1cccnc1	0	0	2	/	-5	0
Cc1ccc(-c2cc3onc(-c4ccccc4)c3c(=O)n2C)cc1	0	-2	-4	3	-1	1
Cc1cccc(NC(=O)c2cnn(-c3ccccc3)c2C)c1C	0	-1	3	2	3	1
CCN1C(=O)C(=CC=CN(C)c2ccccc2)SC1=S	0	0	7	4.7*	0	2
COC(=O)C(NC(=O)C(C)NC(=O)OCc1ccccc1)C(C)C (stereo not given)	-1	-1	0	1	-2	1
N#CCCN(Cc1cccnc1)C(=S)Nc1ccccc1Cl	1	-1	-2	-1	-4	0
Nc1nc2ncccn2c1-c1ccc(F)cc1	2	0	-3	/	-2	-1
Cc1ccc(OCC(=O)NC(=S)Nc2cccc(C)n2)cc1	2	-1	0	7.8*	3	0
CC(=N/O)/C(C)=N\NC(=O)c1ccccn1	3	0	13*	4	5	2
CC(=O)NS(=O)(=O)c1ccc(NC(=O)c2ccccn2)cc1	1	0	2	1	-1	0
CCOC(OCC)c1cc2ccccc2cn1	2	2.2*	3	0	0	0
NC(=O)c1cc2ccncc2c2ccccc12	-3	-2	11*	0	-3	0
Cc1ccc(-c2nnc(SCC#CCOC(=O)c3cccs3)o2)cc1	1	-1	3	-1	0	0
COc1cccc(NC(=O)C2(C)CCN2C(=O)CCc2ccc(Cl)cc2Cl)c1 (stereo not given)	-2	1.6*	0	/	-2	0
Cc1ccc(-c2cc3nc4c(c(=O)n3[nH]2)CCCC4)cc1	3	0	9	3	6	2
O=C(O)c1nn(-c2cccc(Cl)c2)c(=O)cc1O	4	1.2*	1	-1	0	0

Source: PubChem BioAssay
